The antibiotic and cytotoxicity screens of Wong et al. (2023)
About 3,300 (8.5%) of roughly 39,000 compounds were called active. What follows is part of a selection rich in actives, with near analogues and random picks from the rest.

Each molecule was assayed on HepG2 (assay: cytotoxicity call (relative viability < 0.9)). Details: 10 µM.

| Structure (SMILES) | cytotoxicity call |
| --- | --- |
| CC(=O)N(C)C[C@@H]1Oc2cc(C#CCN(C)C)ccc2S(=O)(=O)N([C@@H](C)CO)C[C@H]1C | inactive |
| CC(C)NC(=O)N(C)C[C@H]1OCCCC[C@H](C)Oc2ccc(NC(=O)Nc3ccc(F)cc3)cc2C(=O)N([C@H](C)CO)C[C@@H]1C | inactive |
| COCC(=O)N1C[C@@H](C)[C@H](OC)CN(C)C(=O)c2cc(NC(=O)c3ccc(F)cc3)ccc2OC[C@@H]1C | inactive |
| CC(C[N+](C)(C)C)OC(N)=O.[Cl-] (stereo not drawn) | inactive |
| COc1ccc(NC(=O)N(C)C[C@H]2OCCCC[C@H](C)Oc3ccc(NC(=O)Cc4ccccc4)cc3C(=O)N([C@@H](C)CO)C[C@H]2C)cc1 | inactive |
| C[C@@H]1CN([C@@H](C)CO)C(=O)c2c(c3ccccc3n2C)-c2ccccc2CO[C@@H]1CN(C)S(=O)(=O)c1ccc(C(F)(F)F)cc1 | inactive |
| COc1ccc(S(=O)(=O)N2C[C@H](O)COC[C@@H]3O[C@H](CC(=O)NCc4ccc(Cl)c(Cl)c4)CC[C@H]32)cc1 | inactive |
| C[C@H]1CN([C@@H](C)CO)C(=O)Cc2cc(NC(=O)Nc3ccc(C(F)(F)F)cc3)ccc2O[C@@H]1CN(C)C(=O)Nc1ccc2c(c1)OCO2 | inactive |
| C[C@@H]1CN([C@H](C)CO)C(=O)Cc2cc(NS(=O)(=O)c3cn(C)cn3)ccc2O[C@@H]1CN(C)Cc1ccc2c(c1)OCO2 | inactive |
| C[C@@H]1CN([C@H](C)CO)C(=O)c2cc(NC(=O)Nc3cccc4ccccc34)ccc2O[C@@H](C)CCCCO[C@H]1CN(C)S(=O)(=O)c1ccccc1 | inactive |
| COc1cc2c(cc1OC)Cc1cc(OC)c(OC)cc1Cc1cc(OC)c(OC)cc1C2 | inactive |
| CC(/C=C/C(=O)NO)=C\c1ccccc1OCc1cn(CC(=O)N2CCN(c3ccccc3)CC2)nn1 | inactive |
| O=C(C[C@@H]1CC[C@H]2[C@@H](COC[C@@H](O)CN2S(=O)(=O)c2ccccc2Cl)O1)NCc1ccccc1Cl | inactive |
| O=C(/C=c1/nc2c([nH]c1=O)=NON2)c1ccccc1 | inactive |
| C[C@H](CO)N1C[C@H](C)[C@@H](CN(C)C(=O)Nc2cccc3ccccc23)OCCCC[C@H](C)Oc2ccc(NS(=O)(=O)c3ccccc3)cc2C1=O | inactive |
| CC(N)O.Cc1cc(CC(C)CC(C)(C)C)n(O)c(=O)c1 (stereo not drawn) | active |
| COc1ccc(NC(=O)N[C@@H]2CC[C@@H](CCNC(=O)CN3CCOCC3)O[C@@H]2CO)cc1 | inactive |
| CC(C)CCCC(C)C1CCC2C3CCC4CC(O)CCC4(C)C3CCC12C (stereo not drawn) [5alpha-CHOLESTANOL ] | inactive |
| COc1cc2nccc(Oc3ccc(NC(=O)c4cn(C(C)C)c(=O)n(-c5ccc(F)cc5)c4=O)cc3F)c2cc1OC | active |
| C[C@@H]1CN([C@@H](C)CO)S(=O)(=O)c2ccc(C#Cc3ccccc3)cc2O[C@H]1CN(C)C(=O)CN(C)C | inactive |
| CC1=CC(C)(C)N(C(=O)Nc2ccc(C)cc2)c2ccccc21 | inactive |

| Structure (SMILES) | cytotoxicity call |
| --- | --- |
| C(=N\c1cc(-c2ccccc2)nn1-c1ccccc1)/c1ccccc1 | inactive |
| COC1C(C(=O)O)OC(C)C(O)C1O.COC1OC(C(=O)O)C(O)C(O)C1O (stereo not drawn) [ALGINIC ACID [Mol Wt ~200,000; monomers shown] ] | active |
| Cc1ccc(S(=O)(=O)N[C@@H](Cc2ccccc2)C(=O)NCCn2cc(-c3ccc(C(=O)NO)s3)nn2)cc1 | inactive |
| C[C@@H]1CN([C@@H](C)CO)C(=O)c2cc(NS(=O)(=O)c3cn(C)cn3)ccc2O[C@@H](C)CCCCO[C@H]1CN(C)S(=O)(=O)c1cn(C)cn1 | inactive |
| C[C@@H]1CCCCO[C@@H](CN(C)Cc2ccc3c(c2)OCO3)[C@@H](C)CN([C@@H](C)CO)C(=O)c2cc(NC(=O)Nc3ccc(C(F)(F)F)cc3)ccc2O1 | active |
| CC(C)CCCC(C)C1CCC2C3CC(=O)C4CC(O)CCC4(C)C3CCC12C (stereo not drawn) [5alpha-CHOLESTAN-3beta-OL-6-ONE ] | inactive |
| COc1ccc2c3c([nH]c2c1)[C@@H](CO)N(C[C@]13CN(C1)S(=O)(=O)c1cn(cn1)C)C(=O)Nc1ccc(cc1)F | inactive |
| C[C@H]1CCCCO[C@@H](CN(C)C(=O)NC2CCCCC2)[C@@H](C)CN([C@@H](C)CO)C(=O)c2cc(NS(=O)(=O)c3ccc(Cl)cc3)ccc2O1 | inactive |
| C[C@@H]1CN([C@@H](C)CO)C(=O)Cc2cc(NC(=O)CCC(F)(F)F)ccc2O[C@H]1CN(C)Cc1ccc(C(=O)Nc2ccccc2N)cc1 | inactive |
| CCOc1ccnc2c1c(=O)n(CC(N)=O)c(=O)n2C | inactive |
| Cc1noc(C)c1S(=O)(=O)Nc1cccc2c1O[C@H](CN(C)S(=O)(=O)c1c(C)noc1C)[C@H](C)CN([C@@H](C)CO)C2=O | inactive |
| C[C@H]1CN([C@@H](C)CO)C(=O)c2cccc(NC(=O)c3nc4ccccc4s3)c2O[C@@H]1CN(C)C(=O)Nc1ccc(F)cc1 | inactive |
| C[C@@H]1CCCCO[C@@H](CN(C)Cc2ccc(Cl)c(Cl)c2)[C@@H](C)CN([C@@H](C)CO)C(=O)c2cc(NC(=O)Nc3ccc4c(c3)OCO4)ccc2O1 | active |
| C[C@@H]1CCCCO[C@@H](CN(C)S(=O)(=O)c2cccs2)[C@@H](C)CN([C@H](C)CO)C(=O)c2cc(NS(=O)(=O)c3cn(C)cn3)ccc2O1 | inactive |
| C[C@H]1CN([C@@H](C)CO)C(=O)c2cccc(NS(C)(=O)=O)c2O[C@H]1CN(C)S(=O)(=O)c1cccs1 | inactive |
| C[C@H](CO)N1C[C@H](C)[C@H](CN(C)Cc2ccc(Cl)c(Cl)c2)OCCCC[C@H](C)Oc2ccc(NS(=O)(=O)c3ccc(F)cc3)cc2C1=O | inactive |
| C[C@@H]1CN([C@@H](C)CO)C(=O)Cc2cc(NC(=O)Nc3ccc(C(F)(F)F)cc3)ccc2O[C@@H]1CN(C)C(=O)Nc1ccc2c(c1)OCO2 | active |
| COc1ccc(NC(=O)Nc2ccc3c(c2)CC(=O)N([C@H](C)CO)C[C@@H](C)[C@H](CN(C)Cc2ccc(Oc4ccccc4)cc2)O3)cc1 | active |
| COc1ccc(CN2C[C@@H](C)[C@H](OC)CN(C)C(=O)c3cc(NC(=O)c4nc5ccccc5s4)ccc3OC[C@H]2C)cc1 | inactive |
| C[C@H]1CN([C@@H](C)CO)C(=O)c2cccc(NC(=O)c3nc4ccccc4s3)c2O[C@@H]1CN(C)Cc1ccc(-c2ccccc2)cc1 | inactive |
| COc1ccc([Si](C)(C)[C@@H]2[C@@H](CCO)O[C@]3(C(=O)N(Cc4ccccc4)c4ccc(N5CCCCC5=O)cc43)[C@H]2C)cc1 | inactive |

| Structure (SMILES) | cytotoxicity call |
| --- | --- |
| c1ccc(-c2nc(C34CC5CC(CC(C5)C3)C4)cs2)cc1 | inactive |
| C=CCC[C@@H](Cc1ccc(F)cc1)C(=O)OC[C@@H](Cc1ccccc1)NC(=O)[C@H](CC=C)CC(=O)N[C@@H](CO)Cc1ccccc1 | inactive |
| C[C@@H]1CCCCO[C@H](CN(C)Cc2ccc(Cl)c(Cl)c2)[C@H](C)CN([C@H](C)CO)C(=O)c2cc(NC(=O)CCC(F)(F)F)ccc2O1 | active |
| O=C(CCCCCNC(=O)OCc1ccc(CO[C@@H]2C[C@H](c3csc4ccccc34)C=C(C(=O)N3CCN(Cc4ccccc4)CC3)O2)cc1)NO | inactive |
| C[C@@H]1CN([C@@H](C)CO)C(=O)CCCn2nncc2CO[C@H]1CN(C)S(=O)(=O)c1ccc(-c2ccccc2)cc1 | inactive |
| C[C@H]1CN([C@@H](C)CO)C(=O)Cc2cc(NC(=O)Nc3ccccc3)ccc2O[C@H]1CN(C)Cc1ccc(Oc2ccccc2)cc1 | active |
| CS(=O)(=O)N1CCS(=O)(=O)[C@H]2CCN(CC3CC3)CC[C@@H]21 | inactive |
| CC[C@@H](O[Si](C#C[Si](C(C)C)(C(C)C)C(C)C)(C(C)C)C(C)C)c1cn([C@H](CO)Cc2ccccc2)nn1 | inactive |
| O=C(NO)c1cn(-c2ccc(C[C@H]3C(=O)O[C@@H](Cc4ccccc4)[C@H]4[C@@H]5C=CCCC=C5CN43)cc2)nn1 | active |
| C[C@H](CO)N1C[C@H](C)[C@@H](CN(C)Cc2ccccc2)Oc2c(NC(=O)c3ccc(-c4nccs4)cc3)cccc2C1=O | inactive |
| O=C(C[C@H]1C[C@@H]2c3cc(NC(=O)C4CCOCC4)ccc3O[C@@H]2[C@@H](CO)O1)NCCN1CCCCC1 | inactive |
| CCCCCCCCNC[C@@H](O)[C@H](O)[C@@H](O)[C@@H](O)CO | inactive |
| C[C@@H]1CN([C@H](C)CO)C(=O)Cc2cc(NC(=O)Nc3ccc(C(F)(F)F)cc3)ccc2O[C@H]1CN(C)Cc1ccc(Oc2ccccc2)cc1 | inactive |
| CCCC#Cc1ccc2c(c1)O[C@@H](CN(C)S(=O)(=O)c1cccc(OC)c1)[C@@H](C)CN([C@H](C)CO)S2(=O)=O | inactive |
| C=C(CO)C(=O)O[C@H]1C[C@@]2(C)OC(=O)/C(=C/C)[C@]2(O)CC[C@@]2(C)CC(=O)[C@]1(C(=C)C(=O)OC)O2 | inactive |
| C[C@@H]1CN([C@@H](C)CO)C(=O)c2cc(NC(=O)Nc3ccc4c(c3)OCO4)ccc2O[C@@H](C)CCCCO[C@@H]1CN(C)C(=O)Cc1ccccc1 | inactive |
| C[N+](C)(C)CCCCCC[N+](C)(C)C.[Br-].[Br-] | inactive |
| C=CCOC(=O)N(C)C[C@H]1OCCCC[C@H](C)Oc2ccc(NC(=O)Nc3ccccc3)cc2C(=O)N([C@@H](C)CO[Si](C)(C)C(C)(C)C)C[C@H]1C | active |
| COc1cccc(C(=O)Nc2ccc3c(c2)C(=O)N(C)[C@H]2CC[C@H](CC(=O)NCC(F)(F)F)O[C@@H]2CO3)c1 | inactive |
| C[C@@H]1CCCCO[C@H](CN(C)C(=O)Nc2ccc(C(F)(F)F)cc2)[C@@H](C)CN([C@H](C)CO)C(=O)c2cc(NS(=O)(=O)c3ccc(Cl)cc3)ccc2O1 | inactive |
